# Screening results (PubChem BioAssay)
# This is one part of a sample in which hits are shown more often than they occur.
# miR122 inh – miR-122 suppressors via Renilla sensor increase, primary screen, cell-based, Huh7 psiCHECK-miR122, Renilla luciferase, single point. activation, % at 12.5 µM. 340,000 tested, 0.14% active. 48 h;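 active = mean activation of 30% or more, with every replicate also reaching 30%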;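 note: 0% = median of neutral control wells and 100% = median of positive control wells; higher luciferase signal means stronger suppression of miR-122 activity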
# * marks the source's active call; other numbers are inactive results.
SMILES,miR122 inh
C[C@H](CO)N1C[C@H](C)[C@@H](CN(C)Cc2cncnc2)Oc2cc(C#CC3CCCC3)ccc2S1(=O)=O,-95
CO[C@@H]1CN(C)C(=O)c2cc(NC(=O)c3ccc(F)cc3)ccc2OC[C@H](C)N(C)C[C@@H]1C,-3
CO[C@H]1CN(C)C(=O)c2cc(NC(C)=O)ccc2OC[C@@H](C)N(C(=O)CN(C)C)C[C@@H]1C,0
COc1ccccc1NC(=O)N(C)C[C@H]1Oc2ncc(C#CCC(C)C)cc2C(=O)N([C@H](C)CO)C[C@H]1C,-1
C[C@@H]1CN([C@H](C)CO)C(=O)c2cc(C#CCC3CCCC3)cnc2O[C@H]1CN(C)C(=O)CC1CC1,-6
CCC(=O)N1C[C@H](C)[C@H](OC)CN(C)C(=O)c2ccc(NC(=O)C3CCCCC3)cc2OC[C@@H]1C,1
COCC(=O)N(C)C[C@H]1Oc2cc(-c3ccccc3F)ccc2S(=O)(=O)N([C@@H](C)CO)C[C@H]1C,55*
CCC(=O)N(C)C[C@@H]1Oc2ncc(C#C[C@H](C)O)cc2C(=O)N([C@H](C)CO)C[C@@H]1C,0
Cc1ccc(-c2nc(C(Cl)Cl)c3ccccc3n2)cc1,61*
COCCNC(=O)C[C@H]1CC[C@@H]2[C@H](COc3ccc(NC(=O)c4cnccn4)cc3C(=O)N2C)O1,45*
C/C=C/c1cnc2c(c1)C(=O)N([C@@H](C)CO)C[C@@H](C)[C@H](CN(C)C(=O)c1cccnc1)O2,-1
COCC#Cc1cnc2c(c1)C(=O)N([C@@H](C)CO)C[C@@H](C)[C@@H](CN(C)C(=O)C1CCOCC1)O2,-10
CCC(=O)N(C)C[C@@H]1Oc2ncc(-c3cccc(OC)c3)cc2C(=O)N([C@H](C)CO)C[C@H]1C,8
C[C@@H]1CN([C@H](C)CO)S(=O)(=O)c2ccc(C#Cc3ccncc3)cc2O[C@@H]1CN(C)C(=O)c1ccncc1,15
Cc1noc(C)c1S(=O)(=O)N(C)C[C@@H]1Oc2c(NC(=O)C3CCOCC3)cccc2C(=O)N([C@@H](C)CO)C[C@@H]1C,-96
O=C(NC[C@H]1N[C@H](CO)[C@@H]1c1ccccc1)C1CCCC1,-125
C[C@H](CO)N1C[C@H](C)[C@H](CN(C)Cc2ccccn2)Oc2ncc(Br)cc2C1=O,-3
CCCCc1cc(=O)oc2cc(C)cc(OC(C)C(=O)O)c12 (stereo not drawn),32*
COCC#Cc1cnc2c(c1)C(=O)N([C@@H](C)CO)C[C@H](C)[C@@H](CN(C)C(=O)Cc1cccnc1)O2,5
Cc1ccc(S(=O)(=O)N(C)C[C@@H]2Oc3cc(C#CC4CCCC4)ccc3S(=O)(=O)N([C@@H](C)CO)C[C@H]2C)cc1,2
C[C@@H]1CN([C@H](C)CO)S(=O)(=O)c2ccc(/C=C/c3ccccc3)cc2O[C@@H]1CN(C)C(=O)c1ccccc1,20
COCC#Cc1ccc2c(c1)O[C@@H](CN(C)C(=O)C1CCOCC1)[C@H](C)CN([C@H](C)CO)S2(=O)=O,-9
Cc1ccc(S(=O)(=O)N(C)C[C@@H]2Oc3cc(-c4cccc(F)c4)ccc3S(=O)(=O)N([C@@H](C)CO)C[C@@H]2C)cc1,8
CCCN(C)C[C@@H]1Oc2cc(C#CC(C)C)ccc2S(=O)(=O)N([C@@H](C)CO)C[C@@H]1C,5
COc1cccc(NC(=O)N(C)C[C@@H]2Oc3ncc(C#Cc4ccccc4)cc3C(=O)N([C@H](C)CO)C[C@H]2C)c1,-2
SMILES,miR122 inh
COc1ccccc1-c1cnc2c(c1)C(=O)N([C@H](C)CO)C[C@H](C)[C@H](CN(C)Cc1ccccc1)O2,-2
C[C@H](CO)N1C[C@H](C)[C@H](CN(C)C(=O)C2CC2)Oc2ncc(C#Cc3cccc(F)c3)cc2C1=O,-13
Cc1ccccc1-c1ccc2c(c1)O[C@@H](CN(C)C(=O)Nc1ccccc1)[C@@H](C)CN([C@H](C)CO)S2(=O)=O,5
CNC(=O)C[C@@H]1CC[C@@H]2[C@H](COc3ccc(NC(=O)NC(C)C)cc3C(=O)N2C)O1,53*
CCC(=O)Nc1ccc2c(c1)OC[C@@H](C)N(CCC(F)(F)F)C[C@H](C)[C@@H](OC)CN(C)C2=O,1
O=C(Nc1ccccc1F)N1CCCCN2[C@@H](CO)[C@@H](c3ccc(C#Cc4ccccc4)cc3)[C@@H]2C1,37*
CCC(=O)Nc1ccc2c(c1)OC[C@@H](C)N(C(=O)c1ccncc1)C[C@H](C)[C@H](OC)CN(C)C2=O,2
COc1ccccc1CNC(=O)C[C@H]1CC[C@H]2[C@@H](COc3ccc(NS(=O)(=O)c4ccc(C)cc4)cc3C(=O)N2C)O1,-807
C[C@@H]1CN([C@@H](C)CO)S(=O)(=O)c2ccc(-c3ccc(C(=O)N(C)C)cc3)cc2O[C@H]1CN(C)C(=O)C1CCOCC1,-11
C[C@H]1CN([C@@H](C)CO)S(=O)(=O)c2ccc(C#Cc3ccncc3)cc2O[C@@H]1CN(C)S(=O)(=O)c1ccccc1,-106
C[C@H](CO)N1C[C@H](C)[C@@H](CN(C)Cc2ccccc2F)Oc2ncc(/C=C/c3ccccc3)cc2C1=O,-1
CCCNC(=O)N(C)C[C@H]1Oc2cc(C#Cc3cccc(F)c3)ccc2S(=O)(=O)N([C@H](C)CO)C[C@H]1C,3
